High-throughput results (PubChem BioAssay)
This is a sample that favours compounds with a hit; in the whole collection about 1.1% have one here.
PrPC surface inh: cell surface PrPC inhibition, primary TR-FRET screen. P04156. TR-FRET read-out. inhibition, % at 13.8 µM. hit rate 0.43% among 370,000. AID 720596; in the data active means inhibition above about 24%; further: 0% = median of the test wells and 100% = reference compound wells
Y pestis TopoI: inhibitors of Yersinia pestis topoisomerase I. Y. pestis Topo-I cleavage product accumulation, plate reader. activity, % at 10 µM. hit rate 0.064% among 360,000. AID 504884; in the data active means activity above about 50%, passing the limit was not always enough
CCHF vOTU inh-1: CCHFV vOTU protease inhibition. Pep-AMC fluorescence. inhibition, % at 11.5 µM. hit rate 0.55% among 370,000. AID 651958; further: 0% = vehicle wells with enzyme and 100% = no enzyme wells
BH1578 lux ind: inducers of Vibrio cholerae quorum light production without autoinducers; V. cholerae BH1578 lux reporter, luminescence, 6 h; activation, % at 18.7 µM; hit rate 0.16% among 350,000; in the data active means activation mostly above about 9.7%, no sharp cut-off
CCHF vOTU inh-2: confirmation of CCHF virus vOTU protease inhibitors | hit rate 17% among 1,900 | inhibition, % at 11.5 µM | Recombinant CCHFV vOTU, Pep-AMC fluorescence | shares compounds with CCHF vOTU inh-1
* hit, by the source's call; i = inactive; nt = no result given. Unless noted, no stated cut-off is given here; in the data, active means inhibition above about 30%; inactive means the rest.

SMILES	PrPC surface inh	Y pestis TopoI	CCHF vOTU inh-1	BH1578 lux ind	CCHF vOTU inh-2
Cc1cc(Br)cn2c(Cc3cccc(Cl)c3)c(-c3cccc(Cl)c3)nc12	-7	nt	3	nt	nt
CCC(C)(C)n1nnnc1C(c1cccnc1)N1CCN(c2cccc(C(F)(F)F)c2)CC1 (stereo not drawn)	8	34	30*	i	3
Cc1cc2c(C(C)C)c(O)c(O)c(C=O)c2c(O)c1-c1c(C)cc2c(C(C)C)c(O)c(O)c(C=O)c2c1O	3	-28	63*	0	31*
CN(C)c1ccc(Nc2nc(N)c3ccccc3n2)cc1	14	-14	-4	i	nt
COC1=C(C)C(=O)O[C@]12C(=O)C(C)=C1CCCCN3[C@H]([C@@H]4C[C@H](C)C(=O)O4)CC[C@]132	1	11	-5	i	nt
C[n+]1c(-c2ccccc2)c2cc(N)ccc2c2ccc(N)cc21	-23	-16	105*	0	77*
Nc1cc2c(cc1Br)[nH]c(=O)c1ccccc12	3	-22	101*	i	84*
COc1cc(/C=N/Nc2nncn2/N=C/c2ccc(O)c(OC)c2)ccc1O	-7	-25	100*	0	-13
Cc1cnc(C2OCCO2)c2cccc(N)c12	-23	5	38*	i	65*
O=c1[nH]c(=S)n(-c2cccc(Cl)c2)c(O)c1C=NCCN1CCNCC1	2	5	13	-1	nt
Clc1nc(Oc2ccccc2)nc(-c2cn(-c3ccccc3)c3ccccc23)n1	10	2	-7	i	nt
CC(=O)N1CCOc2ccc(S(=O)(=O)Nc3cccc(C)c3)cc21	-4	-4	31*	i	7
Cn1c(CSc2ncccn2)nnc1SCC(=O)N1CCCCC1	19	-3	-15	i	nt
N#C/C(=C\Nc1ccc2c(c1)OCCO2)c1nc2ccccc2[nH]1	2	-14	32*	i	3
CCC1CCCCN1CCCNC(=O)CN1C(=O)CSc2ccc(S(=O)(=O)N3CCC(C)CC3)cc21 (stereo not drawn)	-9	4	-1	6	nt
CSc1ccc(OCC(=O)Nc2ccc(N3CCOCC3)c(Cl)c2)cc1	1	15	-1	i	nt
CN(CCCC1CCCC1)C(=O)c1cc(COc2ccc(F)c(F)c2)on1	7	46	38*	0	4
CCOC(=O)c1cc2c(C)nn(-c3ccccc3)c2s1	-5	4	11	1	nt
CCn1cc(C(=O)Nc2sc(C)c(C)c2C(=O)OC)cn1	-8	2	15	i	nt
c1cc(-c2noc(CC3CCCCC3)n2)ccn1	1	-13	8	nt	nt
COc1cc(/C=N\Nc2nncn2N)ccc1OC(C)=O	5	5	90*	1	-22
CCC(=O)N1CCN(c2ccc(NC(=S)NC(=O)c3cc4ccccc4o3)cc2)CC1	-4	3	34*	0	-9
CS(=O)(=O)N(CCc1ccccc1)CC(=O)N1CCN(c2ccc(F)cc2)CC1	1	0	8	-1	nt
CC(=O)Nc1ccc(S(=O)(=O)Nc2ccccc2C(=O)N2CCCC2)cc1	4	-5	30*	-10	-6
COC(=O)C1=C(C)N(Cc2ccc(C(F)(F)F)cc2)C(=NCc2ccccc2)NC1c1cccc(F)c1 (stereo not drawn)	-5	nt	28	nt	nt
SMILES	PrPC surface inh	Y pestis TopoI	CCHF vOTU inh-1	BH1578 lux ind	CCHF vOTU inh-2
COCCCn1nnnc1SCC(=O)Nc1ccc2c(c1)OCCO2	-1	5	-9	-1	nt
CCOC(=O)Cn1nnnc1C(CC)N(Cc1cccs1)Cc1cc2cc(C)ccc2[nH]c1=O (stereo not drawn)	-2	25	-1	-2	nt
O=C(NCc1ccc(OC(F)(F)F)cc1)C1CC(c2c(Cl)cccc2Cl)=NO1 (stereo not drawn)	-1	33	30*	i	4
CCc1nc2c(OCCC3CCCCC3)cccn2c1N(C)C(=O)C1CC1	nt	34	nt	i	nt
CC(C)(C)c1ccc(/C=N/Nc2nncn2N)cc1	-7	0	89*	-1	5
C=CCOc1ccc(C(c2c(C(=O)O)[nH]c3ccccc23)c2c(C(=O)O)[nH]c3ccccc23)cc1	0	10	51*	-8	-2
Cc1ccc(CN2CCN(C(=O)CCN3C(=O)c4ccccc4C3=O)CC2)cc1	-1	26	12	i	nt
CC(=O)N(C1=C(N)C(=O)c2ccccc2C1=O)c1ccccc1	-68	-1	73*	1	64*
Nc1ccc2ccc(N)cc2c1	1	nt	34*	nt	-32
CCC12CCCN3CCc4c(n(c5ccccc45)C(O)(C(=O)OC)C1)C32 (stereo not drawn)	-6	-5	42*	0	-6
COc1cccc(C(=O)NCC(=O)NNc2ncnc(N)c2[N+](=O)[O-])c1	-15	4	8	4	nt
O=C(Nc1ccc(Cl)c(Cl)c1)N1CCCCCC1	2	2	14	i	nt
CCN1CCN(c2cc(C)c3cc(NC(=O)c4ccc(Br)o4)ccc3n2)CC1	-9	6	5	-4	nt
Nc1nc(F)nc2c1ncn2[C@@H]1O[C@H](CO)[C@@H](O)[C@@H]1O	2	3	-3	0	nt
CCOC(=O)c1c(C)[nH]c(C)c1C(=O)COC(=O)c1ccc(S(=O)(=O)N(CC)CC)cc1	7	4	5	0	nt
CCOC(=O)/C(C#N)=C1/C=CN(Cc2ccccc2)C=N1	19	5	30*	-1	-1
CCn1c(COc2ccccc2)nnc1SCC(=O)Nc1cc(C)ccc1OC	-1	3	5	i	nt
CC(c1ccco1)N(Cc1ccco1)C(=O)Nc1ccccc1 (stereo not drawn)	-2	5	34*	i	-20
O=C(CCl)NCC1CCCO1 (stereo not drawn)	6	1	-16	-1	nt
Nc1ccc(N(CCO)CCO)cc1	-7	-17	57*	0	27
CC[C@@H]1C=C(C(=O)O)[C@H](c2ccc(Cl)cc2)N1S(=O)(=O)c1ccc(C)cc1	22	3	32*	-1	-15
Cc1ccc(CCNC(=O)c2nc(CS(=O)(=O)c3ccc(Cl)cc3)no2)cc1	8	14	0	0	nt
CC1(C(=O)NS(=O)(=O)c2cccc(F)c2)CCN1C(=O)C1CCCCC1 (stereo not drawn)	-6	4	34*	0	-17
CN(C)S(=O)(=O)c1ccc(SCC(=O)Nc2ccc3c(c2)OCCO3)nc1	11	-3	4	-12	nt
CC(=O)N1CCN(CC(O)COc2ccc(Br)cc2)CC1 (stereo not drawn)	2	0	13	i	nt
O=C1c2ccccc2CCc2ccccc21	8	6	10	i	nt
Cc1ccc(S(=O)(=O)Nc2ccccc2C(=O)Nc2nc(-c3ccc(F)cc3)cs2)cc1	24	-10	30*	0	-16
C/C(=N\NC(=O)c1ccccc1-n1cccc1)c1ccccn1	4	-1	37*	-1	-13
